Measurements reported in the supplement of paper PMC11732987, “Enantioselective OTUD7B fragment discovery through chemoproteomics screening and high-throughput optimisation” (Communications Chemistry, 2025).
Values without a mark were called inactive.

Experiments:
Assay in all cases: log2 ratio of Biotin-Ahx-Ub-VS probe labelling (fragment/DMSO); higher = less target engagement (more negative = stronger competition), active = hit call of the paper (q ≤ 0.05, log2 ratio ≤ -1)
Conditions in all cases: compound concentration: 200 uM; treatment time: 3 h
USP19 = target: T1, USP19 (UniProt O94966)
T1 sequence (whole entry): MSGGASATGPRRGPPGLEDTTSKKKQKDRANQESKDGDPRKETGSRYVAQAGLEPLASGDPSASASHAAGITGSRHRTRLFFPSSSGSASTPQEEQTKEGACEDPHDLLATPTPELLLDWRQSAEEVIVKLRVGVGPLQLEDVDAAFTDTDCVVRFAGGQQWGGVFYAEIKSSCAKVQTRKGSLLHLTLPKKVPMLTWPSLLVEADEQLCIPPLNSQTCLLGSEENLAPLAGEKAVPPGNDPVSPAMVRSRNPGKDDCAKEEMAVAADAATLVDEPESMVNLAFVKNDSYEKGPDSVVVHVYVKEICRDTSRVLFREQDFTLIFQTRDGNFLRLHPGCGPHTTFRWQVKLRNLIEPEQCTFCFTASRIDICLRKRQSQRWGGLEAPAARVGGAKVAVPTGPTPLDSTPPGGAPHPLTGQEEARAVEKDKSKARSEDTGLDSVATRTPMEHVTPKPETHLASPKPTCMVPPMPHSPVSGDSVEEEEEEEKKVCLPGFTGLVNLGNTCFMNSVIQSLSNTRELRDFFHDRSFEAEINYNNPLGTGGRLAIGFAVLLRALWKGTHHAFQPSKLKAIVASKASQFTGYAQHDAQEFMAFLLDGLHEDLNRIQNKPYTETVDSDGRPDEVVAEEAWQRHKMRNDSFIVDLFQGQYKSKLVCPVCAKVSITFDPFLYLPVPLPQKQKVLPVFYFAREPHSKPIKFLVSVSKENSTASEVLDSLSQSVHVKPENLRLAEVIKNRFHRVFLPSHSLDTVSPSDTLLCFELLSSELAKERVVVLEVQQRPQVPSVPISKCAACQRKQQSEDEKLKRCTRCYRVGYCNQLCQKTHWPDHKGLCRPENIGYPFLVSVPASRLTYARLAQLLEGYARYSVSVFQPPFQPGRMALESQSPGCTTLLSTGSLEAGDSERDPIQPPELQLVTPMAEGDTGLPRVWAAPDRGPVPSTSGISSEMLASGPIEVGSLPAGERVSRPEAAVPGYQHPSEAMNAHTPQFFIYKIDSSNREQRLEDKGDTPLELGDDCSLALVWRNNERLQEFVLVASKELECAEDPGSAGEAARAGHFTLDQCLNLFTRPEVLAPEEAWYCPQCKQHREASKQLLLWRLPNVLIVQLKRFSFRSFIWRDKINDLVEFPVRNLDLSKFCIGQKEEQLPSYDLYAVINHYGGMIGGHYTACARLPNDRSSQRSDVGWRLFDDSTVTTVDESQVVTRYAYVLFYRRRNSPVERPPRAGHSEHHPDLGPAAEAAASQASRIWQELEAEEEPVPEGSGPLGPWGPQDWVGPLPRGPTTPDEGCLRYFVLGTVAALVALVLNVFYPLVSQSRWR
Outline: (§1)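 The table lists average log2 ratios of fragment over vehicle, from an unpaired t-test on global-median-normalised Spectronaut label-free quantities. Proteins with ≥2 unique peptides were used. Samples were HEK293T lysate (495 µg) treated in triplicate with fragment at 200 µM or vehicle for 3 h, then with Biotin-Ahx-Ub-VS (0.5 µM final) for 1 h, with labelled DUBs NeutrAvidin-enriched and run by diaPASEF LC-MS/MS.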

USP22 = target: T2, USP22 (UniProt Q9UPT9)
T2 sequence (whole entry): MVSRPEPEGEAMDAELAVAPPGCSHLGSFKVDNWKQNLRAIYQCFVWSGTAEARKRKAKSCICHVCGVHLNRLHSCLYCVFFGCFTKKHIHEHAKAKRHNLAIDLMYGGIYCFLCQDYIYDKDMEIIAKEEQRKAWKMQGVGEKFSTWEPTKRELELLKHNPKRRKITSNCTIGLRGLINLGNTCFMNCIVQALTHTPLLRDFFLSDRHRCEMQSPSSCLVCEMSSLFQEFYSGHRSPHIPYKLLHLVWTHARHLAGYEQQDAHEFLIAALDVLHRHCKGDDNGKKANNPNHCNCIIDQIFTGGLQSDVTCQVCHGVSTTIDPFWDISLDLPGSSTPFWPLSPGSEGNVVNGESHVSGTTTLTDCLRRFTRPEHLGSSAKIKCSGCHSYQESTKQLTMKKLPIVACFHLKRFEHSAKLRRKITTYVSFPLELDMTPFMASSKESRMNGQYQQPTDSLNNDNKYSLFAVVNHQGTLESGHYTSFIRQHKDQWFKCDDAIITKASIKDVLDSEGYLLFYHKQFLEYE
Outline: as §1

USP24 = USP24 (UniProt Q9UPU5)
Sequence of USP24 (Q9UPU5 whole entry): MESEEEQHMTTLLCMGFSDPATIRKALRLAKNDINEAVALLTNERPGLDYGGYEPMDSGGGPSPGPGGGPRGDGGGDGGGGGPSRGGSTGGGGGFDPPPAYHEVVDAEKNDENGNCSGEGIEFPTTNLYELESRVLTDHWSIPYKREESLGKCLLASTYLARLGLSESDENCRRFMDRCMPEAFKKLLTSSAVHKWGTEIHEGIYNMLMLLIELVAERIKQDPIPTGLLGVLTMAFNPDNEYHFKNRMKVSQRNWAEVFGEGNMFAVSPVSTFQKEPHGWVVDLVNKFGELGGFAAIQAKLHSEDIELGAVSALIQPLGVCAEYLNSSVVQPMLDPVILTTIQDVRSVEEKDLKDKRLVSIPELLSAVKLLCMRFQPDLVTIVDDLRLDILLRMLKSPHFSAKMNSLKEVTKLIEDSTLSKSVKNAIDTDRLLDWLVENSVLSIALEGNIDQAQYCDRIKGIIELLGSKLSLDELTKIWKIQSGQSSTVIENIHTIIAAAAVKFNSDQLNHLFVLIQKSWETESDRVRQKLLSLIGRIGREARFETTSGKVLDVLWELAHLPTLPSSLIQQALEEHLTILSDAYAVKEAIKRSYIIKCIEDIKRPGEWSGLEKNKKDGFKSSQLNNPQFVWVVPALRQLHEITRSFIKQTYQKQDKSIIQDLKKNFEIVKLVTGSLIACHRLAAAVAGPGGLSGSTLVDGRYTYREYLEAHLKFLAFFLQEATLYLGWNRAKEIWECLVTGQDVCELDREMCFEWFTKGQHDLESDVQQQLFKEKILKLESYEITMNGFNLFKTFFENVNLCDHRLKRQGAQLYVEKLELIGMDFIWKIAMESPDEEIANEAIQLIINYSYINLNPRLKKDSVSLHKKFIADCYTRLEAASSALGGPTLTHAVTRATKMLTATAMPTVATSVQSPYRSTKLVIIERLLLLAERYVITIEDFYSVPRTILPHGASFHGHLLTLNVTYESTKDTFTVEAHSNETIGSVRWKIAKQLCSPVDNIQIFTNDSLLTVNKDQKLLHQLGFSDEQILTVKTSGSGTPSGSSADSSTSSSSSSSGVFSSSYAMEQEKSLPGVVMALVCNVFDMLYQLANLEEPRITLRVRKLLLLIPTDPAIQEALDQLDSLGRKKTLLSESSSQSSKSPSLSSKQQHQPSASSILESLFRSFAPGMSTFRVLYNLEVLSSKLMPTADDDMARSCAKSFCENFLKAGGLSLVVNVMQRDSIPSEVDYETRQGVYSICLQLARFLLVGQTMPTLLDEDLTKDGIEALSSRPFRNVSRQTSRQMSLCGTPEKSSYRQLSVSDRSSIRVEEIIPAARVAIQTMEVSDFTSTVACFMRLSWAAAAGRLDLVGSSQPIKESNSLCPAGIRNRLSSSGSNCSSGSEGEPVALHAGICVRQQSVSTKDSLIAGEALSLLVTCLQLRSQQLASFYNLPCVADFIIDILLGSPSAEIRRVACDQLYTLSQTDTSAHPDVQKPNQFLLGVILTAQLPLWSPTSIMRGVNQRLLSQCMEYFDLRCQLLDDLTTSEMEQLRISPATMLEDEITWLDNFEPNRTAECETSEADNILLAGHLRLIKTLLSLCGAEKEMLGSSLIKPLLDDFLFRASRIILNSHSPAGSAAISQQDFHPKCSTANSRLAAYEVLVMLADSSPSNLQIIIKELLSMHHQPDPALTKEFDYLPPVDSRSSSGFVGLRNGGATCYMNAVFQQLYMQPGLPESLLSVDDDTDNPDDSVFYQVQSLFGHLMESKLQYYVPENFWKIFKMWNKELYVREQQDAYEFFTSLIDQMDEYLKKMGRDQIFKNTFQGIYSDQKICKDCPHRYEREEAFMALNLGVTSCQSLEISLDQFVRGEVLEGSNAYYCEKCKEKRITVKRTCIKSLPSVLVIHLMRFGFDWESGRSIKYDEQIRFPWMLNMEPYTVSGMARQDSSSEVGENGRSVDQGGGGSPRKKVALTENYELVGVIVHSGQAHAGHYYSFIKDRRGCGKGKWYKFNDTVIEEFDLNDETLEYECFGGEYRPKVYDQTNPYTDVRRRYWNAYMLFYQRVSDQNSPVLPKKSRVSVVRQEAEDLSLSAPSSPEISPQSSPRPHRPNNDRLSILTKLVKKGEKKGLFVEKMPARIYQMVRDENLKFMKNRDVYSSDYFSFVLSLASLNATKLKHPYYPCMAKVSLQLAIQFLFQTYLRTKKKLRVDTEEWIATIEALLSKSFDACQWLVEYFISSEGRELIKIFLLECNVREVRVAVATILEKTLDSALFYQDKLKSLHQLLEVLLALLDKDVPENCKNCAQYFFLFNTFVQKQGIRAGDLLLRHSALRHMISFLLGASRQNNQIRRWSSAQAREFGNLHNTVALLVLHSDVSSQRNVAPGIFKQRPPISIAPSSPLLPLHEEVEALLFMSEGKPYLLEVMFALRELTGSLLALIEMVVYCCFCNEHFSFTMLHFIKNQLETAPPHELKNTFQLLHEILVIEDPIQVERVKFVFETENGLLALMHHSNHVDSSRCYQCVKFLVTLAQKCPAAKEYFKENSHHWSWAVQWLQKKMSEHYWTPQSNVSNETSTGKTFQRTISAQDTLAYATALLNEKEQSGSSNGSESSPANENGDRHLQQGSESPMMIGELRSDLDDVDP
Outline: as §1

USP25 = target: T3, USP25 (UniProt Q9UHP3)
T3 sequence (whole entry): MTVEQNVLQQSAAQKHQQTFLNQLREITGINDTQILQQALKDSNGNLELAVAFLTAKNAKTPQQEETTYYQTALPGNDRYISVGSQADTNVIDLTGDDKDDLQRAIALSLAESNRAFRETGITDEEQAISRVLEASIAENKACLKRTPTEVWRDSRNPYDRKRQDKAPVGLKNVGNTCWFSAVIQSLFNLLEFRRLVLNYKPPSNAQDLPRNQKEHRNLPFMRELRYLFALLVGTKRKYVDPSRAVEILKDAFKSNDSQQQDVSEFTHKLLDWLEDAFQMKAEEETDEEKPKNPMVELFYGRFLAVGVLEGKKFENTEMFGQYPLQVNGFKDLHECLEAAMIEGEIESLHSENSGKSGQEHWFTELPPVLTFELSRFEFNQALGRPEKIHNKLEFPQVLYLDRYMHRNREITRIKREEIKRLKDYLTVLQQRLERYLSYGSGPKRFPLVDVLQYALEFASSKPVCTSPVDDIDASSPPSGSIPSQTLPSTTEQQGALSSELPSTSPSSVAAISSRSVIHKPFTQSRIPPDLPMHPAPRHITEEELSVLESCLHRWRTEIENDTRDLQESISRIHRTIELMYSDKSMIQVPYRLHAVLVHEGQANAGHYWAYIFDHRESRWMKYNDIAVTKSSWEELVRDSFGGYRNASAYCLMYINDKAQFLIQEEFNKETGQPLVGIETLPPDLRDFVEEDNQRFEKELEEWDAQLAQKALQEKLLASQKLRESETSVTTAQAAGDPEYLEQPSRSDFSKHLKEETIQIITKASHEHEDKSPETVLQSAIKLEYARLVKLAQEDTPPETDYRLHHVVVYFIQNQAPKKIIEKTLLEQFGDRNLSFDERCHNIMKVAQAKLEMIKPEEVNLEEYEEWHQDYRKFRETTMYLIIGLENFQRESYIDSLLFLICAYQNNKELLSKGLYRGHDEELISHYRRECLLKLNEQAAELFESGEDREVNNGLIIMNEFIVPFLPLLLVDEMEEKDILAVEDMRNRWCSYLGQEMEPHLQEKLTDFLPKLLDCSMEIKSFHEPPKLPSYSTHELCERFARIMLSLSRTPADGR
Outline: as §1

USP28 = target: T4, USP28 (UniProt Q96RU2)
T4 sequence (whole entry): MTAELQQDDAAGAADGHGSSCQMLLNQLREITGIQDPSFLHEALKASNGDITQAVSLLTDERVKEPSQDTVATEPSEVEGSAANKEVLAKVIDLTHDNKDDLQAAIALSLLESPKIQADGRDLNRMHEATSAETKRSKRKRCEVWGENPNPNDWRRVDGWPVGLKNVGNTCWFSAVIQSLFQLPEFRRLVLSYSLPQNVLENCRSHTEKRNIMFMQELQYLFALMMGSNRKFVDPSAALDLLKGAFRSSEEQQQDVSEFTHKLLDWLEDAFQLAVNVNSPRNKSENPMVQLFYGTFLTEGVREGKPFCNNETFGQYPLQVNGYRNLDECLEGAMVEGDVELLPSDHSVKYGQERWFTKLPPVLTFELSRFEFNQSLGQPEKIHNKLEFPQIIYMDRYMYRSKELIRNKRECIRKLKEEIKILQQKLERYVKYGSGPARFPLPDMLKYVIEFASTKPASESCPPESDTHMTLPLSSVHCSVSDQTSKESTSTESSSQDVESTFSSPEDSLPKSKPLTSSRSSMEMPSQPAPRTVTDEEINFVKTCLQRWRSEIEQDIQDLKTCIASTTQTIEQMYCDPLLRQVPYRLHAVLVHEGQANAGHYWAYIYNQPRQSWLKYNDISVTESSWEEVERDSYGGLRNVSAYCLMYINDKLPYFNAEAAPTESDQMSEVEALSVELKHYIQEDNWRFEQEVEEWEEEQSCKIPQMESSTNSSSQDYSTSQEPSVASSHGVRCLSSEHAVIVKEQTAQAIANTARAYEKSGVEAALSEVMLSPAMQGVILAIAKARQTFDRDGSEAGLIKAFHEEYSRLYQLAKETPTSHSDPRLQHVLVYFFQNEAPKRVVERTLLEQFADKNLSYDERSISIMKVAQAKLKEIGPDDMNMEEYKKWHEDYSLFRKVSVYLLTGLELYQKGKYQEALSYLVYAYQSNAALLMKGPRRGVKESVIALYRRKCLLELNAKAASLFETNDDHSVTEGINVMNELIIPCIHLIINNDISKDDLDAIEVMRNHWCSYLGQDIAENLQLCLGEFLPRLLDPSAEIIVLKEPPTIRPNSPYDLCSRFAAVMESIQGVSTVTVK
Outline: as §1

Q: How did the “log2 ratio of Biotin-Ahx-Ub-VS probe labelling” value (from here on “log2 ratio”) (USP19) turn out when Cc1cccc(NC(=O)CCl)c1C was run?
A: -0.393

Q: What about the “log2 ratio” value (USP22) of the same compound?
A: -0.267

Q: And the “log2 ratio” value (USP24)?
A: -0.573

Q: And the “log2 ratio” value (USP25)?
A: -1.06 (active)

Q: And the “log2 ratio” value (USP28)?
A: -1.32 (active)
